Source: PubChem BioAssay (several laboratories)
Tat transport = E. coli Tat export inhibitors, primary screen, MC4100, TorA-mCherry reporter, fluorescence, single point | actives 0.036% (n = 340,000) | AID 488895, 2010 | inhibition, % at 10 µM;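 active = mean replicate inhibition at least 50% and at least half of replicates individually reaching 50%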;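 note: exported cargo escapes ClpAP degradation while cytoplasmic cargo is degraded and loses fluorescence; 0% = median of neutral control wells and 100% = median of NaSCN control wells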
AddAB inh = growth inhibition of E. coli expressing H. pylori AddAB, primary screen, AddAB inhibitor project, absorbance | inhibition, % at 11.9 µM | actives 0.29% (n = 330,000); in the data active = inhibition above about 12%;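 note: 0% = vehicle wells of infected cells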
E coli growth-1 = E. coli growth inhibition, primary screen, OD600. OD600 absorbance (concentration not given with the values). AID 1053175, 2014. actives 0.21% (n = 330,000). Escherichia coli growth, 23 h; hits give low values;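 active = OD600 absorbance below the run mean of sample wells minus 3.6 SD, in any replicate, cut at about 0.56 in these data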
phage Ecoli inh = growth loss of phage-infected E. coli, primary screen, RecBCD inhibitor project, absorbance, with phage, HTS | inhibition, % at 11.9 µM | actives 0.26% (n = 360,000) | AID 651602, 2012; in the data active = inhibition above about 11%
E coli growth-2 = E. coli V3065 growth inhibition, primary screen, counter-screen for AddAB inhibitor project, absorbance, OD600. 18 h. inhibition, % at 11.9 µM. actives 0.27% (n = 330,000);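 active = inhibition above the campaign's mean inhibition across all tested compounds plus 3 SD, cut at about 9.9% in these data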;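 note: uninfected addAB+ strain grown without phage in ampicillin broth; 0% = DMSO wells and 100% = ciprofloxacin 0.95 µg/ml wells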
RecBCD conf = growth loss of phage-infected RecBCD+ E. coli, confirmation, RecBCD inhibitor project, absorbance, E. coli V66, T4 gene 2 phage | actives 45% (n = 890) | inhibition, % at 11.9 µM | AID 651982, 2013 | shares compounds with phage Ecoli inh | E. coli V66 + T4 2- phage, growth OD;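 active = mean inhibition over triplicates exceeding the hit threshold derived in the original primary screen, cut at about 11% in these data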
Ecoli viability = E. coli viability inhibition, counter-screen for RecBCD inhibitor project, absorbance, high throughput; actives 29% (n = 890); absorbance (OD) growth; shares compounds with phage Ecoli inh; inhibition, % at 11.9 µM; in the data active = inhibition above about 20%;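 note: E. coli strain V66 grown with compound alone and no phage infection; 0% = bacteria with DMSO vehicle only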
AddAB phage OD = growth loss of phage-infected AddAB-carrying E. coli, confirmation, counter-screen for RecBCD inhibitor project, absorbance, E. coli V3065, T4 phage; shares compounds with phage Ecoli inh; E. coli expressing H. pylori AddAB + T4 phage, OD growth; gene 2 mutant T4, recBCD-deleted host; inhibition, % at 11.9 µM; actives 45% (n = 890);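 active = mean inhibition above the solvent-only control wells' mean plus 3 SD, cut at about 22% in these data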;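 note: higher means less bacterial growth from phage killing when AddAB is blocked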
An asterisk follows results filed as active; · = no result shown. Rows were chosen to be rich in hits. Some 0.5% of all compounds tested hit in one or more screens of this group.

SMILES | Tat transport | AddAB inh | E coli growth-1 | phage Ecoli inh | E coli growth-2 | RecBCD conf | Ecoli viability | AddAB phage OD
CC=C(C)C(=O)Nc1cccc(C2=NOC3(C2)CC(C(N)=O)N(C(=O)C(c2ccccc2)c2ccccc2)C3)c1 (stereo not drawn) | · | · | 0.669 | · | · | · | · | ·
CCc1ccc(NC(=O)NNC(=O)c2ccc3ccccc3c2O)cc1 | -7.2 | · | 0.702 | 13.1* | · | 9.0 | 9.8 | 8.5
NS(=O)(=O)c1ccc(NC(=S)Nc2ccc(S(=O)(=O)Nc3nccs3)cc2)cc1 | · | · | · | 11.4* | · | 2.7 | 2.9 | 8.1
CCN(CC)S(=O)(=O)c1cccc(NC(=O)Nc2cccc(C(F)(F)F)c2)c1 | 13.1 | 9.4 | 0.64 | 11.3* | 6.9 | 2.0 | 4.3 | 2.0
COc1ccc2cc(C(=O)N/N=C/c3sc4ccccc4c3O)ccc2c1 | -5.2 | 9.8 | · | 23.0* | 12.0* | 13.6* | 18.0 | 18.8
CCCCC1CC(C(C)=NNC(N)=O)OC1=O (stereo not drawn) | · | · | 0.751 | · | · | · | · | ·
C[C@]12C(=O)N(c3ccc(Cl)cc3)C(=O)N1C1c3ccccc3OCC1C2c1ccccc1 (stereo partly drawn) | · | · | 0.668 | · | · | · | · | ·
COc1ccc(Cl)cc1NS(=O)(=O)c1c(C)nc2sccn2c1=O | 3.6 | 3.4 | 0.751 | 2.5 | -0.5 | · | · | ·
CO[C@@]1(NC(=O)Cc2cccs2)C(=O)N2C(C(=O)O)=C(COC(N)=O)CS[C@@H]21 | -16.3 | -1.3 | · | 27.2* | -2.1 | 94.4* | 104.3* | 100.9*
CC(=NNC(=S)Nc1ccccc1Cl)c1ccccn1 | 1.0 | · | · | 14.3* | · | 9.6 | 9.0 | 14.3
Cn1ccc(=O)c2cc([N+](=O)[O-])ccc21 | · | · | · | 14.8* | · | 8.7 | 11.1 | 98.7*
O=[N+]([O-])c1ccc(C=Nn2c(CO)nc3ccccc32)s1 | · | · | 0.711 | · | · | · | · | ·
CC(=NN1CCN(c2ccccc2)CC1)c1ccncc1 | · | · | 0.71 | · | · | · | · | ·
O=S(=O)(c1ccc(Cl)cc1)N1CCN(Cc2ccc(O)c3ncccc23)CC1 | 0.6 | 7.9 | 0.703 | 17.4* | 8.6 | 6.2 | 10.8 | 14.3
CCOC(=O)C(C(=O)Nc1ccccc1Br)=C1NC(C)(C)Cc2ccccc21 | · | · | 0.676 | · | · | · | · | ·
FC(F)(F)c1ccc(NC(=S)NC2CCCCC2)cc1 | 0.1 | 9.6 | 0.635 | 14.7* | 9.3 | 6.7 | 7.6 | 9.2
O=[N+]([O-])c1ccc(NC(=S)NCCc2ccc(Cl)cc2)cc1 | -19.4 | 11.1 | 0.579 | 12.6* | 11.0* | 2.8 | 5.3 | 9.1
NS(=O)(=O)c1ccc(-c2ccc(/C=C3\C(=O)Nc4ccccc43)o2)cc1 | · | 3.5 | · | · | -1.2 | · | · | ·
COc1ccc(C2CC(=O)C=C(c3ccc4ncccc4c3)C2)cc1 (stereo not drawn) | · | · | 0.625 | · | · | · | · | ·
FC(F)(F)c1cc(CCN2CCNCC2c2ccccc2)cc(C(F)(F)F)c1 (stereo not drawn) | · | · | 0.621 | · | · | · | · | ·
COc1ccc(Cc2noc(CN(C)CC3(N4CCOCC4)CCCCC3)n2)cc1OC | 2.2 | 2.5 | 0.684 | 94.1* | 5.1 | 0.1 | -0.5 | 2.4
C[n+]1cccc(C=NNC(=O)CC23CC4CC(CC(C4)C2)C3)c1 | · | · | 0.676 | · | · | · | · | ·
Cc1ccc(NCCN(C)C)c2c(=O)c3cc(O)ccc3sc12 | -8.8 | · | · | 1.2 | · | · | · | ·
CCOc1c(Br)cc(CNc2ccc(N3CCOCC3)cc2)cc1OC | 4.1 | -0.5 | 0.685 | 97.7* | 0.6 | 0.0 | 0.0 | -1.7
CCOC(=O)c1c(C)[nH]c(C(=O)N/N=C\c2ccccc2O)c1C | 7.3 | 6.0 | · | 17.1* | -3.1 | 5.3 | 7.2 | 8.5
SMILES | Tat transport | AddAB inh | E coli growth-1 | phage Ecoli inh | E coli growth-2 | RecBCD conf | Ecoli viability | AddAB phage OD
CN(C)c1ccc(C=c2c3ccccc3n3c2c2c([n+]3C)CCCC2)cc1 | 14.0 | · | · | 61.6* | · | 71.7* | 97.2* | 101.4*
CSc1ccc(C=CC(=O)c2ccc(NC(C)=O)cc2)cc1 | · | · | 0.694 | · | · | · | · | ·
CCn1c(=O)c(C(=O)NCCc2ccc(OC)c(OC)c2)c(O)c2ccccc21 | 3.4 | 3.7 | 0.657 | 11.1* | 9.9* | 4.7 | 6.5 | 11.4
CN(C)CCCNC(=O)c1ccc(C=NO)nc1 | · | · | 0.644 | · | · | · | · | ·
O=C(COc1ccccc1)N/N=C/c1ccc([N+](=O)[O-])o1 | -1.4 | 10.1 | · | 11.6* | 9.8* | 8.2 | 7.3 | 30.8*
O=C(NNC(=O)c1cc2ccccc2cc1O)Nc1ccccc1F | -4.8 | 11.9 | 0.682 | 10.9* | 9.9* | 6.4 | 7.2 | 9.7
CCOC1(N=C(C)NS(=O)(=O)c2ccc(Cl)cc2)C(C)=CC(=O)C=C1C | · | · | 0.723 | · | · | · | · | ·
Cn1cc([N+](=O)[O-])c(C(=O)N/N=C/c2ccc([N+](=O)[O-])cc2)n1 | -2.1 | 5.5 | · | 10.9* | 1.4 | -0.6 | -0.8 | 0.3
CN(C(=O)C1CCC1C(=O)O)c1nc(-c2ccc(Cl)s2)cs1 (stereo not drawn) | 9.3 | 5.5 | 0.644 | 99.2* | 0.8 | -0.6 | -0.4 | -1.8
O=C(NN=Cc1ccccc1F)c1csc2c1CCCC2 | · | · | 0.688 | · | · | · | · | ·
O=c1[nH]nc(-c2ccc([N+](=O)[O-])o2)c(=O)[nH]1 | 40.4 | · | 0.523* | 22.3* | · | 15.9* | 17.1 | 91.2*
Cc1ccc2ccc3cccnc3c2n1 | 8.6 | -1.5 | · | -1.3 | -3.4 | · | · | ·
OCC1OC(OCC2OC(O)C(O)C(O)C2O)C(O)C(O)C1O (stereo not drawn) | · | · | 0.675 | · | · | · | · | ·
O=c1[nH]cnc2c1ncn2C1CCC(CO)O1 (stereo not drawn) | · | · | · | 87.4* | · | 73.9* | 90.3* | 97.7*
O=C(NNC(=O)c1cccc2ccccc12)c1ccc(Cl)cc1Cl | 5.7 | · | 0.698 | 2.2 | · | · | · | ·
COc1ccc(CCc2cc(OC)c(OC)c(OC)c2)cc1 | 3.6 | · | · | 0.2 | · | · | · | ·
COc1ccc(NC(=O)N(C)CC2Oc3ccc(NC(=O)Cc4ccccc4)cc3CC(=O)N(C(C)CO)CC2C)cc1 (stereo not drawn) | · | · | 0.676 | · | · | · | · | ·
Cc1ccc2ccc(C(Nc3ccccn3)c3ccccc3)c(O)c2n1 (stereo not drawn) | -2.7 | 2.9 | 0.801 | 8.2 | -3.1 | · | · | ·
CC1(C)C2CC(=NO)C(C)(/[N+]([O-])=C/c3cccc([N+](=O)[O-])c3)CC21 (stereo not drawn) | · | · | 0.633 | · | · | · | · | ·
CCCCn1c(CNC(=O)Cc2ccccc2)nc2ccccc21 | -2.6 | -0.5 | 0.7 | 99.5* | -1.5 | -2.9 | -3.3 | 3.1
COc1ccc(-c2nnc(NC(=O)c3ccc4c(c3)OCCO4)o2)cc1 | -7.7 | 1.0 | 0.703 | -1.2 | -4.4 | · | · | ·
O=c1cc(-c2ccccc2)oc2cc(O)c(O)c(O)c12 | 10.0 | 12.1 | 0.691 | 11.8* | 10.8* | 5.6 | 9.0 | 7.0
